This is an account of results in PubChem BioAssay AID488969 (Vanderbilt High Throughput Screening Facility, 2010).

In all, about 110,000 compounds were measured (“z-score”: median about -0.1, highest 2% from about 2 on). The sample as a whole holds a higher share of the highest values than the screen did. The source made the active and inactive calls.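 The calls were made as follows: active = z-score in the third read window above 3 or below -3; inactive = the rest.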

In this assay the target is Metabotropic glutamate receptor 8 (Rattus norvegicus) (UniProt P70579). The assay can be described thus: rat mGluR8 modulators via GIRK flux, primary screen, cell-based, thallium flux, HTS (AID 488969). The settings on record: HEK293 rat mGluR8, GIRK (G protein-gated inwardly rectifying potassium channel) thallium flux, FluoZin2; at 10 µM; stronger effect = higher value; submaximal glutamate (EC20) added with thallium.
Metabotropic glutamate receptor 8 (Rattus norvegicus), sequence (P70579 whole entry, looked up): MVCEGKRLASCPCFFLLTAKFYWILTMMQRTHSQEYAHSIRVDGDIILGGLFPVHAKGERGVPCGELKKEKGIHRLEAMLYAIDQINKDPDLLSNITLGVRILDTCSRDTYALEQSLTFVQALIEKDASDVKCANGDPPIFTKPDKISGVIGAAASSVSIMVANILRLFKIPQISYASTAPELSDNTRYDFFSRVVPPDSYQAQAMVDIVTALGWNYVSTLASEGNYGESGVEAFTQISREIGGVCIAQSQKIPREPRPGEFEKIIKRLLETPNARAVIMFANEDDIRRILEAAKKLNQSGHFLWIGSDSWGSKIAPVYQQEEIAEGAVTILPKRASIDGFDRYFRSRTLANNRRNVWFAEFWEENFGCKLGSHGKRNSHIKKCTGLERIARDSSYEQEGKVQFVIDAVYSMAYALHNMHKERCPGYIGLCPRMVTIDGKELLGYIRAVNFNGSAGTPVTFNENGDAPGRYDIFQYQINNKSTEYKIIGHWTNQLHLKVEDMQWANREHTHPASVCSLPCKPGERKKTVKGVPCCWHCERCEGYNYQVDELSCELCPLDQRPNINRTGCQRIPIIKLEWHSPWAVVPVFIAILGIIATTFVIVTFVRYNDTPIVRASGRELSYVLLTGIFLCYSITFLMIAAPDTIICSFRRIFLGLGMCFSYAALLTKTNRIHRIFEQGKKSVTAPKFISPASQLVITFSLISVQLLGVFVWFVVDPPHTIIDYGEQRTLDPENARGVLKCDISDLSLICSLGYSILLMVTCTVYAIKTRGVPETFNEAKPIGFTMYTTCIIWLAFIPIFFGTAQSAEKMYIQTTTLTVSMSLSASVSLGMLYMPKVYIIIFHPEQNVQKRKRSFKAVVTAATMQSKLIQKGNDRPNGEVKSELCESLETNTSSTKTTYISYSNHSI
Compound `COc1ccc(NC(=O)CSc2nnc(Cc3cccn3C)n2-c2ccc(F)cc2)cc1OC` returned a z-score of -0.626. Compound `COc1ccc(C(=O)NN=C(Cc2ccccc2)Cc2ccccc2)cc1OC` registered a z-score of -0.165. Next, `CC(/C=N\NC(=O)c1cccnc1)c1ccccc1` (stereo unspecified): -0.201; `CN(C(=O)c1ccc2c(c1)C(=O)N(CCC1=CCCCC1)C2=O)C1CCCCC1`: 0.422; `CCOC(=O)C1CCN(C(=O)CN(c2ccc(OC)cc2)S(=O)(=O)c2c(C)nn(C)c2C)CC1`: -0.304. Next, `CNC(=S)SCCOc1ccc(C)cc1`: 6.37 (active); `COc1ccc(C)cc1S(=O)(=O)Nc1cccc(Cl)c1Cl`: 3.68 (active); `Cc1ccc(C)c(-n2c(SCC(N)=O)nnc2-c2ccccn2)c1`: -0.142.

`Clc1ccc(OCc2cc(-c3ccccc3)no2)c(Cl)c1` came in with a z-score of -0.0969. With `Cc1ccnc(NC(=S)NC(=O)/C=C/c2ccccc2)c1`, the z-score was -0.0726. Next, `COC(=O)c1cc(O)c(OCc2ccccc2)c(O)c1`: -0.276. Next, `Cc1ccccc1NC(=S)NCc1cccn1C`: -0.488; `CC(C)Cn1c(SCC(=O)N2CCCCC2)nc2ccccc2c1=O`: -0.537; `O=C(CCCCCn1c(=S)[nH]c2ccccc2c1=O)N1CCOCC1`: -0.155. Next, `Cn1c(=O)[nH]c2sc3c(c2c1=O)CC(C)(C)OC3`: -0.263; `CC12CCC(C(=O)N(CSC(=S)N/N=C\c3ccccc3O)C1=O)C2(C)C` (stereo unspecified): 5.76 (active). `CC1CCCCN1CCNc1nc(=S)[nH]c2ccccc12` (stereo unspecified): the z-score is -0.105. The compound `C=CCNC(=S)NNC(=O)COc1c(Cl)cc(Cl)cc1Cl` had a z-score of 0.71. The same measure for `CC(=O)Nc1ccc(SCC(=O)c2cc(C)n(-c3ccccc3F)c2C)cc1`: 4.45 (active); for `COc1ccc(-c2csc(NC(=O)C3CCCCN3S(=O)(=O)c3ccccc3)n2)cc1` (stereo unspecified): 1.82; for `CC(=O)c1cccc(NC(=O)CSc2nnc(-c3cccnc3)o2)c1`: 0.059. The same measure for `Cc1ccc(NC(=O)COC(=O)CNC(=O)c2ccc(Br)cc2)c(C)c1`: -0.336; for `COc1ccc(C(=O)Nc2ccc3c(c2)OCCO3)cc1`: -0.168; for `Fc1ccc(-c2nnc3ccc(N4CCc5ccccc5C4)nn23)cc1`: 2.89. The same measure for `S=c1[nH]cc(-c2ccccc2)n1-c1cccc(Cl)c1`: 2.94; for `c1ccc2c(c1)CCCN2c1nc2ccccc2n2cnnc12`: -0.203; for `Nc1nc2n(n1)C(c1ccco1)CC(c1ccccc1)N2` (stereo unspecified): -0.0773.

In turn, `CN1CCN(S(=O)(=O)c2cccc(S(=O)(=O)c3ccc(Cl)c(Cl)c3)c2)CC1` had a z-score of 1.26. The same measure for `CC1(C)CC(=O)C(C=Nc2ccccc2Sc2ccccc2)=C(O)C1`: -0.747; for `COCCCNCCCOc1ccc(Cl)cc1Br`: 3.75 (active). The same measure for `Fc1ccccc1N1CCN(CCCNc2ccc3nncn3n2)CC1`: 0.731; for `O=C(COC(=O)C1CCN(S(=O)(=O)c2ccc3c(c2)OCCO3)CC1)Nc1cc(C(F)(F)F)ccc1Cl`: -0.303; for `CCc1cc(C(=O)NNC(=S)Nc2cccc(C)c2)cs1`: 7.17 (active). Next, `COc1ccc(NC(=O)c2cccc(F)c2)cc1Cl`: -0.393; `CCN(CC)CCCNC(=O)c1cc2c(=O)n(C)c3ccccc3c2n1C`: 1.21.

`CCc1nnc(NS(=O)(=O)c2ccc(NC(=S)NC(=O)c3ccc(F)cc3)cc2)s1` returned a z-score of 0.102. The same measure for `CCOC(=O)C1CCN(C(=O)c2cccc(Cl)c2)CC1`: 0.0552; for `CC(C)CCn1c(C(C)O)nc2ccccc21` (stereo unspecified): -0.257.

The compound `O=C(N/N=C\CCc1ccccc1)c1ccco1` returned a z-score of 0.322.

As to `CCn1c(C(=O)N2CCC(C(=O)N3CCN(c4ccccn4)CC3)CC2)cc2sccc21`, the z-score is 0.181.

Turning to `O=C(NC(=Nc1ccccc1)N1CCOCC1)Nc1ccccc1`, the z-score stood at 2.94. The same measure for `CCc1nc(C)ccc1OC(=O)C12CC3CC(CC(C3)C1)C2`: 0.238; for `OCCCCNCc1ccc(OCc2ccccc2)cc1`: 0.0747. The compound `COC(=O)c1ccccc1NC(=O)C1CC(c2ccccc2O)=NO1` (stereo unspecified) displayed a z-score of 2.57. The compound `COn1c2c(c3c4no[n+]([O-])c4ccc31)CCCC2` yielded a z-score of -0.414. The same measure for `CC1(C)CC(=O)C=C(NC2CCCCCCC2)C1`: -0.289; for `O=C(CSc1c[nH]c2ccccc12)NCC1CCCO1` (stereo unspecified): -0.0605. The same measure for `CCCNC(=O)Cc1c(OC)ccc2cc(Br)ccc12`: 0.421; for `CCCS(=O)(=O)N1CCC(C(=O)NCc2ccco2)CC1`: 0.18. The same measure for `CC(=O)c1ccc(N2CCN(C(=O)c3ccco3)CC2)c(F)c1`: -0.0315; for `Clc1ccc(C2=Nn3c(nnc3-c3cccs3)SC2)cc1`: -0.153; for `S=c1[nH]nc(CSCc2ccc(Cl)cc2Cl)n1-c1ccccc1`: 15.5 (active). Take `CCOC(=O)CS(=O)(=O)c1ccc(C(F)(F)F)cn1`: the z-score is -0.0154.

`Cc1ccc(C)n1-c1sc2c(c1C#N)CCCC2` showed a z-score of -0.0485.

Regarding `O=c1c2ccccc2ncn1CCCOc1ccccc1[N+](=O)[O-]`, the z-score is -0.198. The same measure for `CC(=O)NNC(=O)CC(=O)Nc1nc(C23CC4CC(CC(C4)C2)C3)cs1`: -0.221; for `Cc1ccc(/C=N/n2c(-c3ccncc3)n[nH]c2=S)cc1`: 0.0356; for `Oc1[nH]c2ccccc2c1C=NCC1CCCO1` (stereo unspecified): -0.00202. Next, `O=C1CN=C(Nc2cccc(C(F)(F)F)c2)N1C1CCCC1`: -2.95; `COCCN(CCOC)C(=O)CC(=O)N(CCOC)CCOC`: 0.0459; `Cc1cccc(NC(=S)NC(=O)CCc2ccccc2)c1`: 2.74. The same measure for `Fc1ccccc1CNCCC(Cc1ccccc1)c1ccc2c(c1)OCO2` (stereo unspecified): 0.733; for `CC1=C(C(=O)OC(C)C)C(c2cncc(-c3ccc(F)cc3)c2)C(C#N)=C(N)O1` (stereo unspecified): -0.367.

Compound `COc1ccc(C(=O)NCC(=O)NCC2COc3ccccc3O2)cc1` (stereo unspecified) registered a z-score of 1. `CCc1ccc(NC(=O)CCn2ccnc2C)cc1` gave a z-score of 0.306. In turn, `Clc1ccc(N=c2ssnc2Cl)cc1` showed a z-score of -0.0573. The same measure for `COc1ccc(/C=N/n2c(-c3cccs3)n[nH]c2=S)cc1`: 2.46; for `COc1ccc2c(c1)NC(=O)CC(c1ccccc1)=N2`: -0.0551; for `COc1ccc(C(CCNCc2ccccc2F)c2ccc(F)cc2)cc1` (stereo unspecified): 3.61 (active).

For the compound `C=C(C)CNC(=S)Nc1sc2c(c1C(=O)OCC)CC(C)(C)OC2`, the z-score is 0.296.

In turn, `O=C(NCC(c1cccs1)N1CCOCC1)c1ccccc1NS(=O)(=O)c1ccc(Cl)c([N+](=O)[O-])c1` (stereo unspecified) showed a z-score of -0.572.

In turn, `Cc1cc(C)n2nc(SCc3cc(=O)n4ccccc4n3)nc2n1` gave a z-score of -0.0377. Next, `CN1CCN(Cc2cc(=O)oc3cc4c(cc23)CCC4)CC1`: 0.745; `Cc1cc(/C=c2/sc3nc4ccccc4n3c2=O)c(C)n1-c1ccccn1`: 6.08 (active); `CC(=O)NC1=NN(C(C)=O)C(C)(CS(=O)(=O)c2ccc(C)c(C)c2)S1` (stereo unspecified): -0.323.

In turn, `O=C(O)C1(NS(=O)(=O)c2ccc(Cl)cc2)CCCCC1` gave a z-score of -0.168. Next, `Cc1[nH]n(-c2ccccc2)c(=O)c1N=Nc1cccc(S(=O)(=O)N2CCOCC2)c1`: 0.327; `O=C(Nc1ccc(Cl)cc1)Nc1cccnc1`: 0.471; `O=C(Nc1ccc(N2CCOCC2)cc1)C1CCCN(S(=O)(=O)c2ccccc2)C1` (stereo unspecified): 0.446. The same measure for `Cc1ccsc1/C=N/NC(=O)c1sccc1C`: 5.91 (active); for `NNc1nc2c(F)cc(F)cc2s1`: -0.193. The compound `Cc1ccc2c(c1)C1CCCC3C1N2CC(=O)N3Cc1ccccc1` (stereo unspecified) yielded a z-score of -0.338. The same measure for `CCC(C)NC(=O)CSc1nc2c(sc3ccccc32)c(=O)n1CCCN1CCOCC1` (stereo unspecified): 0.452; for `COc1ccccc1C(OC(=O)c1cccs1)C(=O)NCC1CCCO1` (stereo unspecified): -0.383; for `COc1ccc(-c2cc(CNC(=O)CCl)on2)cc1`: -0.113. The same measure for `CC(=O)c1nc(N2C(=O)CC(Cc3ccc(C)cc3)C2=O)sc1C` (stereo unspecified): -0.714. As for `CCn1c(SCC(=O)N2CCC(C(N)=O)(N3CCCCC3)CC2)nc2ccccc2c1=O`, the z-score is -1.2. Next, `Brc1ccc(-c2cn3c(n2)CCc2ccc4cccnc4c2-3)cc1`: 0.098; `Cc1ccc(Cl)c(NC(=S)N(CCCN2CCOCC2)Cc2ccco2)c1`: -0.227. Next, `COc1cc(/C=C2\SC(c3ccc(C)cc3)=NC2=O)ccc1O`: -0.769.

In turn, `C=CCn1c(=N)n(CC(=O)OCC)c2ccccc21` returned a z-score of 0.534. Next, `CCC1(C)OCC(Cn2c3ccccc3c3ccccc32)O1` (stereo unspecified): 3.89 (active). Next, `Cc1cccc(-n2c(O)c(C=Nc3c(C)n(C)n(-c4ccccc4)c3=O)c3ccccc3c2=O)n1`: -0.137; `CSc1nnc2n(Cc3ccccc3)c(=O)c3c4c(sc3n12)COC(C(C)C)C4` (stereo unspecified): -0.311; `COC(=O)c1ccc(/C=N/N2CCN(Cc3ccccc3)CC2)cc1`: -0.196. Next, `CCOC(=O)N1CCC(N2C(=O)c3ccccc3C2Nc2ccc3c(C)cc(=O)oc3c2)CC1` (stereo unspecified): 4.01 (active); `CCCCOc1ccc(C(=O)NNC(=S)NC(=O)CC)cc1`: 4.28 (active). Turning to `Cc1c(C2Nc3ccccc3NC3=C2C(=O)CC(C)(C)C3)cnn1C` (stereo unspecified), the z-score was 4.64 (active).

In turn, `CCCCc1nc(N2CCOCC2)c(C#N)c2c1COC(C)(C)C2` gave a z-score of -0.434. In the case of `COC1(c2ccccc2)NC(=S)NN=C1c1ccccc1` (stereo unspecified), the z-score stood at 0.721. Next, `Cc1ccc(C(=O)NCCCn2ccnc2)cc1[N+](=O)[O-]`: 0.161; `Cc1cc(C(=O)NC(=S)Nc2ccccc2N2CCCC2)ccc1[N+](=O)[O-]`: 0.156. The same measure for `CCCCOc1ccc(-c2nc(/C=N/c3nccs3)c(O)o2)cc1`: 2.84; for `Cc1cccc(C)c1N1CCc2cn[nH]c21`: -0.273; for `O=c1cc(CN2CCOCC2)nc(C2CC2)[nH]1`: 5.57 (active). The same measure for `CCOCCc1nnc(NC(=O)c2cccs2)s1`: -0.0424. Regarding `Cc1ccccc1NC(=S)NC(=O)c1cncc(Br)c1`, the z-score was 6.92 (active).

The compound `Cc1nc2cc(Nc3nnc(-c4ccccc4)c4ccccc34)ccc2n1C` had a z-score of -0.174. Consider `Cc1cccc(OCC(O)CN2C(C)(C)CC(O)CC2(C)C)c1` (stereo unspecified), for which the z-score was 9.44 (active). Next, `Cc1cc(-c2n[nH]c(=S)n2/N=C/c2sccc2C)n[nH]1`: -0.362; `C=CCn1c(SCC(=O)Nc2sccc2C(N)=O)nc2ccccc2c1=O`: -0.59. Next, `COC(=O)c1ccccc1NC(=O)C1CC(=O)N(c2ccc(C)cc2)C1` (stereo unspecified): -0.265. In turn, `COc1cc2nc(-c3cccs3)oc(=O)c2cc1OC` yielded a z-score of -0.693. Next, `CCc1cccc(C)c1NC(=O)CCCC(=O)O`: 0.0858; `CCn1c(-c2cc(-c3cc(OC)ccc3OC)nc3ccccc23)n[nH]c1=S`: 0.132; `Cc1onc(-c2c(F)cccc2Cl)c1C(=O)Nc1cccc2nsnc12`: 2.67.
